According to PubChem BioAssay (NCI):
This is part of a sample that, as a whole, favours compounds with a hit. Of some 83,000 tested, about 20% had one in any assay.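 Interpretation: 100, growth as untreated; towards 0, rising growth inhibition; 0, no net growth; 0 to -100, cell death. Compounds scoring below 10 were considered active.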 Unmarked numbers belong to inactive results. The source made the active and inactive calls.

Key:
Assay in all cases: NCI-60 one-dose screen, 48 h (100 = growth as untreated, 0 = no growth, -100 = all killed)
[1] = system: NCI-H23 lung; settings: 10 µM unless noted
[2] = system: NCI-H226 lung; settings: 10 µM unless noted
[3] = system: NCI-H322M lung; settings: 10 µM unless noted
[4] = system: HOP-62 NSCLC; settings: 10 µM unless noted
[5] = system: HOP-92 NSCLC; settings: 10 µM
[6] = system: NCI-H522 lung; settings: 10 µM
[7] = system: A549/ATCC NSCLC; settings: 10 µM unless noted
[8] = system: 786-0 renal; settings: 10 µM unless noted
[9] = system: NCI-H460 lung; settings: 10 µM unless noted
[10] = system: COLO 205 colon; settings: 10 µM unless noted

| Compound | growth [1] | growth [2] | growth [3] | growth [4] | growth [5] | growth [6] | growth [7] | growth [8] | growth [9] | growth [10] |
| --- | --- | --- | --- | --- | --- | --- | --- | --- | --- | --- |
| COc1cc2oc(-c3ccc(NC(=O)c4ccccc4)cc3)cc(=O)c2c(OC)c1OC | 82.4% | 85.4% | 69.4% | 90.3% | 69.2% | 70.2% | 80.3% | 90.4% | – | – |
| CCCCCCCCCCCCCCCCCCOP(=O)(O)O | 106% | 98.8% | 103% | 100% | – | – | 105% | 116% | 101% | 111% |
| NCCCOc1cc2ccccc2cc1C(=O)Nc1ccc(Cl)cc1OC(=O)c1cc2ccccc2cc1OCCCN | -72.2% (active) | -57.6% (active) | -69.3% (active) | -92.3% (active) | – | – | -94.3% (active) | -86.2% (active) | -89.7% (active) | -90.8% (active) |
| CC#Cc1nc(Nc2cc(C)[nH]n2)c2ccccc2n1 | 2.12% [100 µM] (active) | -27.7% [100 µM] (active) | 9.12% [100 µM] (active) | -23.1% [100 µM] (active) | – | – | 1.41% [100 µM] (active) | 7.19% [100 µM] (active) | 3.75% [100 µM] (active) | -100% [100 µM] (active) |
| O=C(NC(=S)NNC(=S)NNc1ccccc1)c1ccccc1 | 25.9% | 40.6% | 68.2% | 43% | – | – | – | 67.7% | 13.2% | 81% |
| CCOC(=O)C(C)C(C)(O)c1ccccc1 (configuration not stated) | 98.5% | 94.1% | 93.2% | 109% | – | – | – | 94.1% | 103% | 112% |
| OCCN1CCCN(CCCN2c3ccccc3Sc3ccc(C(F)(F)F)cc32)CC1 | 68.8% | 92.7% | 73.6% | 74.8% | – | – | – | 65.1% | 40.7% | -81.8% (active) |
| CNc1nc2ncn(C)c2c(=O)[nH]1 | 105% | 98.5% | 88.2% | 96.5% | – | – | – | 103% | 103% | 94.5% |
| CCCCN(CCCC)c1ccc(C(=O)O)cc1 | 98.1% | 99.5% | 98.4% | 98% | – | – | – | 99.4% | 104% | 98.8% |
| O=C(CN1CCN(c2cccc(Cl)c2)CC1)N1CCN(c2nnc(-c3ccc(Cl)cc3)c(-c3ccc(Cl)cc3)n2)CC1 | 87.7% | 76.7% | 77.8% | 116% | – | – | – | 91.2% | 76.5% | 82.8% |
| Oc1ccc(N=Nc2ccc(N=Nc3ccccc3)cc2)cc1 | 59.9% | 57% | 49.7% | 59.3% | 79.8% | -15.1% (active) | 9.84% (active) | 38.3% | – | – |
| C/C=C(/C)C(=O)OC1C=C(CO)C(=O)C(OC(=O)C2(C)OC2C)C1C(C)C (configuration not stated) | -63.1% (active) | -36.4% (active) | -3.37% (active) | 0.921% (active) | -35.1% (active) | -79.5% (active) | -23.5% (active) | -89.7% (active) | – | – |
| CCCCCCCCCC(C)NC(=O)CCl (configuration not stated) | 90% | 96.5% | 96.6% | 102% | – | – | – | 93.1% | 107% | 113% |
| O=C(Nc1cccc(Cn2c(=O)[nH]c3ccc(Oc4ncccn4)cc3c2=O)c1)c1cc(Cl)cc(Cl)c1 | 74.1% | 44.2% | 57.7% | 71.6% | 44.1% | 49.3% | 56% | 72.6% | – | – |
| OCCN1CCN(CC/C=C2/c3ccccc3Sc3ccc(C(F)(F)F)cc32)CC1 | 72.3% | 91% | 72.6% | 75.9% | – | – | – | 71.2% | 82.7% | 1.04% (active) |
| CCOc1ccc(Br)cc1/C=C(\C#N)c1ccc([N+](=O)[O-])cc1 | 87.6% | 81.2% | 77.4% | 22.1% | – | – | – | 86.3% | 82.2% | 97.2% |
| CCCCCCCCCCCCCCCCCC(=O)Nc1ccc(O)cc1 | 98.7% | 102% | 97% | 91.4% | – | – | – | 79% | 100% | – |

| Compound | growth [1] | growth [2] | growth [3] | growth [4] | growth [5] | growth [6] | growth [7] | growth [8] | growth [9] | growth [10] |
| --- | --- | --- | --- | --- | --- | --- | --- | --- | --- | --- |
| C[n+]1c2ccccc2c(Nc2ccc(NS(=O)(=O)CCCCN=C(N)N)cc2)c2ccc(N)cc21 | 26% | 41% | 71.4% | 32.2% | – | – | – | 44.1% | 10.9% | 50.4% |
| CC(C)(C)c1cc(C[P+](c2ccc(Cl)cc2)(c2ccc(Cl)cc2)c2ccc(Cl)cc2)cc(C(C)(C)C)c1O | 86.5% | 90.6% | 86.1% | 98.9% | – | – | – | 99.1% | 94.9% | 50.4% |
| COc1ccc(Nc2c3ccccc3nc3ccccc23)cc1 | 36.1% | 6.97% (active) | 43.3% | 33.7% | – | – | – | 43.6% | 9.36% (active) | 20.1% |
| Cc1ncc(C(=O)Nc2ccc(CN3CCN(C)CC3)c(C(F)(F)F)c2)cc1C#Cc1cnc(NC2CC2)c2ncccc12 | -70.8% (active) | 39.7% | -87.7% (active) | 16.9% | 33.4% | -76.4% (active) | -91.5% (active) | -85.2% (active) | – | – |
| COC(=O)[C@@H]1[C@H](O)[C@H](C)[C@H](O)[C@H](C)/C=C\C=C(C)C(=O)Nc2c(C)c(OC(C)=O)c3c(c2O)C(=O)C(C)=C2OCOC(=C23)C(C)=C[C@@](C)(O)[C@H](O)[C@@H](C)[C@H]1OC(C)=O | 109% | 104% | 121% | -100% (active) | – | – | 98.6% | 111% | 110% | 116% |
| CCN(CC)C(=O)C1(C)CCCC2(C)c3cc(OC(C)=O)ccc3CCC12 (configuration not stated) | 84.3% | 75.8% | 83.5% | 94.9% | – | – | – | 92% | 90% | 92% |
| CCC(C)(CC)c1ccc(O)c(C)c1 | 98.9% | 98% | 94.4% | 101% | – | – | – | 94.8% | 105% | 105% |
| Cc1ccc(S(=O)(=O)Nc2cccc(Cn3c(=O)[nH]c4ccc(Oc5ncccn5)cc4c3=O)c2)cc1 | 85.4% | 86.1% | 79.9% | 72.2% | 62.9% | 33.6% | 90.7% | 95.9% | – | – |
| Cc1ncc(C(=O)Nc2ccc(CN3CCN(C)CC3)c(C(F)(F)F)c2)cc1C#Cc1c(N)ncc2ccc(F)cc12 | -79.4% (active) | 19.5% | -89.7% (active) | 15.9% | -29.9% (active) | 37.3% | -69.9% (active) | -70.5% (active) | – | – |
| Cc1ccc(C(=O)Nc2ccc(CN3CCN(C)CC3)c(C(F)(F)F)c2)cc1C#Cc1cnc(N)c2ccc(F)cc12 | -77.3% (active) | -45.5% (active) | -99.3% (active) | -68.8% (active) | -90.3% (active) | -75.1% (active) | -87.5% (active) | -85.3% (active) | – | – |
| NCCCOc1cc(Cl)ccc1NC(=O)c1cc2ccccc2cc1OCCCN | -62.3% (active) | -28.9% (active) | -1.29% (active) | -94.3% (active) | – | – | -93.6% (active) | -89.2% (active) | -91% (active) | -88% (active) |
| Cc1ccc(C(=O)C(Br)C(Br)c2ccccc2)cc1 (configuration not stated) | 114% | 92.8% | 95% | 115% | – | – | – | 99.4% | 101% | 52.8% |
| CCCCCCCCCCCC(=O)OC(C)C(=O)Nc1ccccc1 (configuration not stated) | 98.9% | 103% | 95.3% | 97.4% | – | – | 104% | 94.7% | 104% | 102% |
| O=C(Nc1cccc(Cn2c(=O)[nH]c3ccc(Oc4ncccn4)cc3c2=O)c1)c1ccc(Cl)cc1 | 46.9% | 34.6% | 61.5% | 55.2% | 52.8% | 50.5% | 46.9% | 70.5% | – | – |
| O=C(NCCCl)Nc1nccnc1OCc1ccc(F)cc1 | 97.2% | 100% | 104% | 91.4% | 79.4% | 77.6% | 102% | 89% | – | – |
| Cc1ccc(C(=O)Nc2ccc(CN3CCN(C)CC3)c(C(F)(F)F)c2)cc1C#Cc1cnc(N)c2ccc(C#N)cc12 | 48.3% | 54.4% | 73.8% | 42.7% | 13.7% | 60.6% | 36.7% | -25% (active) | – | – |
